Screen size: about 39,000 compounds; about 3,300 (8.5%) were called active. This is one part of a sample in which actives are shown more often than they occur.

In this assay the test system is HepG2. Nature of the assay: cytotoxicity call (relative viability < 0.9). As to conditions: 10 µM.
On to `COc1ccc(S(=O)(=O)Nc2ccc3c(c2)C(=O)N([C@@H](C)CO)C[C@H](C)[C@@H](CN(C)Cc2ccccc2)OCCCC[C@H](C)O3)cc1`, for which the cytotoxicity call was “inactive”.

As to `CC(C)c1nc(CN(C)C(=O)N[C@@H](CCN2CCOCC2)C(=O)N[C@H](CC[C@H](Cc2ccccc2)NC(=O)OCc2cncs2)Cc2ccccc2)cs1`, the cytotoxicity call was “inactive”.

For `CCCN(C)C[C@H]1OCCCC[C@@H](C)Oc2ccc(NC(=O)Nc3ccc(F)cc3)cc2C(=O)N([C@H](C)CO)C[C@@H]1C`, the cytotoxicity call is “inactive”.

Take `COc1cc(OC)cc(C(=O)OCCCN2CCN(CCCOC(=O)c3cc(OC)cc(OC)c3)CC2)c1`: the cytotoxicity call was “inactive”.

Take `C/C(=N\N)c1c(C)cc(C)[nH]c1=O`: the cytotoxicity call was “inactive”.

As for `C[C@@H]1CN([C@H](C)CO)C(=O)c2cccc(NC(=O)Nc3cccc4ccccc34)c2O[C@@H]1CN(C)S(=O)(=O)c1ccc(Cl)cc1`, the cytotoxicity call is “inactive”.

As for `Cc1noc(C)c1S(=O)(=O)Nc1ccc2c(c1)CC(=O)N([C@H](C)CO)C[C@H](C)[C@H](CN(C)C(=O)Nc1ccccc1)O2`, the cytotoxicity call was “inactive”.

Take `NC(=O)NS(=O)(=O)c1ccc(N)cc1`: the cytotoxicity call is “inactive”.

As for `CCCNC(=O)Nc1ccc2c(c1)C(=O)N(C)C[C@@H](OC)[C@@H](C)CN(C(=O)C1CCOCC1)[C@H](C)CO2`, the cytotoxicity call is “inactive”.

Consider `C=CC1=C(C)C2=NC/1=C\C1=NC(=C\C3=NC(=C\C4=NC(=C\2)/C(C)=C4CCC(=O)O)/C(CCC(=O)O)=C3C)/C(C=C)=C1C`, for which the cytotoxicity call was “inactive”.

Consider `C[C@@H]1CN([C@H](C)CO)C(=O)Cc2cc(NC(=O)NC3CCCCC3)ccc2O[C@@H]1CN(C)S(C)(=O)=O`, for which the cytotoxicity call was “active”.

Regarding `C[C@H](CO)N1C[C@H](C)[C@@H](CN(C)C(=O)Nc2ccc3c(c2)OCO3)Oc2ncc(-c3cccnc3)cc2C1=O`, the cytotoxicity call was “inactive”.

As to `CC(=O)CC(c1ccccc1)c1c(O)c2ccccc2oc1=O` (configuration not stated), the cytotoxicity call is “active”.

Regarding `C[C@H](CO)N1C[C@H](C)[C@@H](CN(C)Cc2ccccc2)Oc2ccc(NS(=O)(=O)c3cn(C)cn3)cc2C1=O`, the cytotoxicity call is “inactive”.

`C[C@@H]1CN([C@H](C)CO)C(=O)c2cc(C#Cc3cccc(F)c3)cnc2O[C@@H]1CN(C)CC1CCOCC1`: the cytotoxicity call is “inactive”.

For `NC[C@H]1CCN(c2ccc(Oc3ccccc3)cc2)C1`, the cytotoxicity call was “active”.

Take `CC1=NCCN1`: the cytotoxicity call is “inactive”.

`CC(C)c1c(C(=O)Nc2ccccc2)c(-c2ccccc2)c(-c2ccc(F)cc2)n1CC[C@@H](O)C[C@@H](O)CC(=O)O`: the cytotoxicity call is “inactive”.

Regarding `COc1ccc2c3c(n(c2c1)C)[C@H](CO)N(C[C@]13CN(C1)C(=O)C1CC1)C(=O)CN1CCOCC1`, the cytotoxicity call was “inactive”.

Turning to `C[C@H]1CCCCO[C@H](CN(C)CC2CCCCC2)[C@@H](C)CN([C@@H](C)CO)C(=O)c2cc(NC(=O)C3CCCCC3)ccc2O1`, the cytotoxicity call was “active”.

On to `C[C@H]1CN([C@@H](C)CO)C(=O)Cc2cc(NC(=O)Nc3ccc(Cl)c(Cl)c3)ccc2O[C@H]1CN(C)S(=O)(=O)c1ccc(Cl)cc1`, for which the cytotoxicity call is “active”.

With `Cc1ccc(Cc2nc(-c3ccc(Cl)cc3)cs2)cc1`, the cytotoxicity call is “active”.

Take `Oc1cc(O)cc(O)c1`: the cytotoxicity call is “inactive”.

For `C[C@H]1CN([C@@H](C)CO)C(=O)c2cccc(NC(=O)c3ccc(-c4nccs4)cc3)c2O[C@@H]1CN(C)Cc1ccc(Cl)c(Cl)c1`, the cytotoxicity call is “inactive”.

For `Cn1c(=O)c(C(=O)NCCO)c(O)c2ccccc21`, the cytotoxicity call was “inactive”.

For the molecule `Cc1noc(C)c1S(=O)(=O)Nc1cccc2c1O[C@H](CN(C)Cc1ccc(C(=O)O)cc1)[C@@H](C)CN([C@H](C)CO)C2=O`, the cytotoxicity call is “inactive”.

Regarding `C[C@H]1CN([C@@H](C)CO)C(=O)c2cc(Br)cnc2O[C@@H]1CN(C)S(=O)(=O)c1cn(C)cn1`, the cytotoxicity call was “inactive”.

As for `C[C@H]1CCCCO[C@H](CN(C)C(=O)Nc2ccc(F)cc2)[C@@H](C)CN([C@@H](C)CO)C(=O)c2cc(NS(=O)(=O)c3cccs3)ccc2O1`, the cytotoxicity call is “inactive”.

In the case of `CCS(=O)(=O)NCC[C@@H]1CC[C@H](NC(=O)Cc2ccccn2)[C@@H](CO)O1`, the cytotoxicity call was “inactive”.

As for `COc1ccc(/C=C2/NC(=O)NC2=O)cc1`, the cytotoxicity call was “inactive”.

In the case of `C[C@@H]1CCCCO[C@@H](CN(C)S(C)(=O)=O)[C@H](C)CN([C@H](C)CO)C(=O)c2cc(N(C)C)ccc2O1`, the cytotoxicity call is “inactive”.

`C[C@@H]1CN([C@@H](C)CO)C(=O)c2cc(NS(=O)(=O)c3ccc(F)cc3)ccc2O[C@@H]1CN(C)Cc1ccncc1`: the cytotoxicity call was “inactive”.

Turning to `CCO[C@H]1OC(C(N)=O)=C[C@@H](C)[C@@H]1CCCO`, the cytotoxicity call was “inactive”.

As to `CC(C)[C@@H](N)c1nc2ccccc2[nH]1`, the cytotoxicity call is “inactive”.

As for `COc1ccc(NC(=O)Nc2ccc3c(c2)C(=O)N([C@@H](C)CO)C[C@H](C)[C@H](CN(C)Cc2ccc(C(F)(F)F)cc2)O3)cc1`, the cytotoxicity call is “inactive”.

With `C[C@H](C(=O)N(C)C[C@@H]1OCc2ccccc2-c2c(n(C)c3ccccc23)C(=O)N([C@@H](C)CO)C[C@@H]1C)c1ccccc1`, the cytotoxicity call is “inactive”.

On to `COc1ccc(NC(=O)Nc2ccc3c(c2)C(=O)N([C@@H](C)CO)C[C@@H](C)[C@H](CN(C)S(=O)(=O)c2c(C)noc2C)OCCCC[C@@H](C)O3)cc1`, for which the cytotoxicity call is “inactive”.

For the origin of these results see the antibiotic and cytotoxicity screens of Wong et al. (2023).
